Reference: the supplement of paper PMC13380429

Tested on: Vero E6 infected with SARS-CoV-2
Assay: inhibition of SARS-CoV-2 cytopathic effect; higher = more antiviral protection, active = above 15
Details: 48 h

Measured: inhibition of SARS-CoV-2 cytopathic effect

CC(C)NC(=N)NC(=N)Nc1ccc(Cl)cc1 [proguanil]
inactive: 1 nM -0.7% | 8.33 nM 0.28% | 100 nM -0.95% | 833.33 nM -1.01% | 10000 nM -5.67%

CCN(CC)CCOCCOC(=O)C1(c2ccccc2)CCCC1 [carbetapentane]
inactive: 1 nM -0.34% | 8.33 nM 0.73% | 100 nM 1.1% | 833.33 nM 1.39% | 10000 nM 0.95%

C/C=C1\NC(=O)[C@H]2CSSCC/C=C/[C@H](CC(=O)N[C@H](C(C)C)C(=O)N2)OC(=O)[C@H](C(C)C)NC1=O [romidepsin]
inactive: 1 nM -1.04% | 8.33 nM 0.79% | 100 nM -0.75% | 833.33 nM -16.6% | 10000 nM -18%

CC(O)COC[C@H]1O[C@@H]2O[C@H]3[C@H](O)[C@@H](O)[C@@H](O[C@H]4[C@H](O)[C@@H](O)[C@@H](O[C@H]5[C@H](O)[C@@H](O)[C@@H](O[C@H]6[C@H](O)[C@@H](O)[C@@H](O[C@H]7[C@H](O)[C@@H](O)[C@@H](O[C@H]8[C@H](O)[C@@H](O)[C@@H](O[C@H]1[C@H](O)[C@H]2O)O[C@@H]8COCC(C)O)O[C@@H]7COCC(C)O)O[C@@H]6COCC(C)O)O[C@@H]5COCC(C)O)O[C@@H]4COCC(C)O)O[C@@H]3COCC(C)O (stereo partly drawn) [hydroxypropyl-beta-cyclodextrin]
inactive: 1 nM 1.48% | 8.33 nM -0.26% | 100 nM 1.56% | 833.33 nM 0.29% | 10000 nM 0.7%

O=C(N[C@H](Cc1ccccc1)C(=O)O)c1sc2cc(F)ccc2c1Cl
inactive: 1 nM 2.8% | 8.33 nM 1.61% | 100 nM 0.39% | 833.33 nM 1.13% | 10000 nM 3.31%
